Data from PubChem BioAssay (NCATS).
Where “and” joins values, the source holds several entries; their conditions need not be identical. Equal values may be shown once. Results filed as inconclusive are left out. Where a structure was tested more than once in an assay, its records may differ in their call. Calls of active or inactive are those of the source. Unless noted, calls come from the whole dose curve; as a rule, active = well fitted curve in the direction sought with a large enough effect; inconclusive = small, poorly fitted or top-dose-only effect, or another doubt; inactive = no such curve, though single readings can be large; an effect the other way counts as inactive or inconclusive.

assay: qHTS Assay for Identifying Gametocytocidal Compounds (AID 743244); note: potency is the fitted concentration of half-maximal effect;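 for max response: % is set by controls: 0 for no effect and ±100 for the full control effect; actives lower the fluorescent signal which means gametocytes are killed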; details: P. falciparum 3D7 stage III-V gametocytes, alamarBlue, 72 h; max response: stronger effect = lower value
Summary of the method: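 Compounds are pinned into medium, gametocytes (stage III–V, 3D7, 20,000 cells/well) added, and plates held 72 h at 37 °C in 5% CO2. AlamarBlue follows for 24 h before fluorescence reading.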

SMILES | max response | Potency
Cc1c(C(N)=O)cc([N+](=O)[O-])cc1[N+](=O)[O-] | -0.173% (inactive) | 
CC(=O)N/N=C/c1ccc([N+](=O)[O-])o1 |  | 31.6 µM (active)
NC(CO)(CO)CO | 0.227% (inactive) | 
COc1c(C)c2c(c(O)c1C/C=C(\C)CCC(=O)O)C(=O)OC2 | 31.6% (inactive) | 
CC(=O)OCC(=O)NCCCOc1cccc(CN2CCCCC2)c1 | 8.95% (inactive) and 5.62% (inactive) | 
CCCN1CCCC[C@H]1C(=O)Nc1c(C)cccc1C | -10.7% (inactive) | 
CNC(=O)CN(CCN(CCN(CC(=O)[O-])CC(=O)NC)CC(=O)[O-])CC(=O)[O-].O.[Gd+3] | 14.6% (inactive) and -8.14% (inactive) | 
CC(=O)Oc1ccc2c(c1)CC[C@@H]1[C@@H]2CC[C@]2(C)[C@@H](O)CC[C@@H]12 | 0.116% (inactive) | 
Nc1nc2ncc(CNc3ccc(C(=O)N[C@@H](CCC(=O)O)C(=O)O)cc3)nc2c(=O)[nH]1 | 17.9% (inactive) | 
COc1cccc(CCc2ccccc2OCC(CN(C)C)OC(=O)CCC(=O)O)c1 (configuration not stated) |  | 3.72 µM (active)
Cc1c(C)n(Cc2ccccc2)c2ccc(C(=O)OCCN(C)C)cc12 | 28.3% (inactive) | 
COCc1c(C(C)C)nc(C(C)C)c(/C=C/[C@@H](O)C[C@@H](O)CC(=O)O)c1-c1ccc(F)cc1 | -6.56% (inactive) | 
CCCCCCCCCCCCCCCC[N+](C)(C)CCN(Cc1ccc(OC)cc1)c1ncccn1 |  | 7.08 µM (active)
Cc1cccn2c(=O)c(-c3nnn[nH]3)cnc12 | -1.77% (inactive) | 
CN1CCN(CCCN2c3ccccc3Sc3ccc(S(=O)(=O)N(C)C)cc32)CC1 |  | 5.64 µM (active)
CCCC(=O)Nc1ccc(OCC(O)CNC(C)C)c(C(C)=O)c1 (configuration not stated) | 19.2% (inactive) | 
CCN(CC)CCOC(=O)C(c1ccccc1)C1CCCCC1 (configuration not stated) | 15% (inactive) | 
COc1ccc(CN2CCN(C(c3ccc(F)cc3)c3ccc(F)cc3)CC2)c(OC)c1OC | 1.04% (inactive) | 
CN(C/C=C/c1ccccc1)Cc1cccc2ccccc12 | 6.22% (inactive) | 

SMILES | max response | Potency
CN=C(NC#N)NCCSCc1csc(N=C(N)N)n1 | 5.67% (inactive) | 
Cc1ccc(C(=O)C(C)CN2CCCCC2)cc1 (configuration not stated) | -1.77% (inactive) | 22.4 µM (active)
C/C=C(/C(=C/C)c1ccc(O)cc1)c1ccc(O)cc1 | -1.19% (inactive) | 
Nc1ccn([C@@H]2O[C@H](CO)[C@@H](O)C2(F)F)c(=O)n1 | 15.6% (inactive) and -5% (inactive) | 
CCCCOc1ccc(OCCCN2CCOCC2)cc1 | 1.4% (inactive) | 
O=C1c2ccccc2C(=O)C1c1ccccc1 | 1.91% (inactive) | 
CC[C@@H](CO)NCCN[C@@H](CC)CO | 6.57% (inactive) | 
CC(=O)Oc1ccc(C(=C2CCCCC2)c2ccc(OC(C)=O)cc2)cc1 | 9.87% (inactive) | 
CN(C)CC/C=C1/c2ccccc2COc2ccc(CC(=O)O)cc21 | 3.04% (inactive) | 
CC(C)COC(=O)c1ccc(N)cc1 | 10.2% (inactive) | 
C=C1C[C@H]2[C@@H]3C=C(C)C4=CC(=O)CC[C@]4(C)[C@H]3CC[C@]2(C)[C@@]1(OC(C)=O)C(C)=O | 18% (inactive) | 
CCCCS(=O)(=O)N[C@@H](Cc1ccc(OCCCCC2CCNCC2)cc1)C(=O)O | 3.65% (inactive) | 
CC(=O)OCC(=O)[C@@]1(O)[C@H](C)C[C@H]2[C@@H]3CCC4=CC(=O)C=C[C@]4(C)[C@@]3(F)[C@@H](O)C[C@@]21C | 9.89% (inactive) and -3.15% (inactive) | 
OCc1ccccc1O | 23.6% (inactive) | 
CCCSS/C(CCO)=C(\C)N(C=O)Cc1cnc(C)nc1N | 2.02% (inactive) | 
Cc1cc(N)c2cc(NC(=O)Nc3ccc4nc(C)cc(N)c4c3)ccc2n1 | -2.17% (inactive) | 
NCCCC[C@H](N[C@@H](CCc1ccccc1)C(=O)O)C(=O)N1CCC[C@H]1C(=O)O | -3.1% (inactive) | 
Cc1c(F)c(N2CCNC(C)C2)cc2c1c(=O)c(C(=O)O)cn2C1CC1 (configuration not stated) | -1.28% (inactive) | 

assay: qHTS profiling for inhibitors of Plasmodium falciparum (3D7) proliferation (AID 743322);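 note: infected erythrocytes exposed to compound for 72 h before lysis; 100% = DMSO vehicle wells and 0% = 0.29 µM artemisinin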; details: P. falciparum 3D7 proliferation; at 28.7 µM (top of the series) unless noted
Summary of the method: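 Parasite DNA was quantified by SYBR Green I fluorescence (ex 485, em 535 nm) after overnight lysis in saponin/Triton buffer at room temperature. Cultures at 0.3% parasitemia and 2.5% hematocrit were first exposed to compound for 72 h at 37 C; signals were normalised to artemisinin (0.29 uM) and vehicle wells.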

SMILES | remaining parasite growth % (stronger effect = lower value)
COc1cccc(CCc2ccccc2OCC(CN(C)C)OC(=O)CCC(=O)O)c1 (configuration not stated) | 1.08%
CN1CCN(CCCN2c3ccccc3Sc3ccc(S(=O)(=O)N(C)C)cc32)CC1 | 1.46% [at 9.63 µM]
Nc1ccn([C@@H]2O[C@H](CO)[C@@H](O)C2(F)F)c(=O)n1 | -1.17% [at 57.5 µM]

assay: qHTS profiling for inhibitors of Plasmodium falciparum (DD2) proliferation (AID 743323; call rule not given here); details: lower = more inhibition; at 28.7 µM (top of the series) unless noted
Summary of the method: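 1536-well qHTS; infected RBCs 0.3% parasitemia/2.5% Hct final; cpd 72 h 37 C 5% CO2; lysis buffer + SYBR Green I, o/n RT dark; FI 485/535; norm. to 0.29 uM artemisinin and DMSO, plate-stack corrected.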

SMILES | activity, percent of control
COc1cccc(CCc2ccccc2OCC(CN(C)C)OC(=O)CCC(=O)O)c1 (configuration not stated) | 1.06%
CN1CCN(CCCN2c3ccccc3Sc3ccc(S(=O)(=O)N(C)C)cc32)CC1 | 2.48% [at 9.63 µM]
Nc1ccn([C@@H]2O[C@H](CO)[C@@H](O)C2(F)F)c(=O)n1 | 1.07% [at 57.5 µM]

assay: qHTS profiling for inhibitors of Plasmodium falciparum (HB3) proliferation (AID 743324); details: Plasmodium falciparum HB3 blood-stage proliferation; at 28.7 µM (top of the series) unless noted;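 note: 100% = DMSO vehicle wells and 0% = artemisinin-treated control wells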
Summary of the method: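 SYBR Green fluorescence (485 ex/535 em) of lysed cultures, incubated overnight at room temperature in the dark, quantifies parasite DNA. Infected erythrocytes at 0.3% parasitemia and 2.5% hematocrit were exposed 72 h; values normalized to DMSO and 0.29 uM artemisinin controls.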

SMILES | remaining proliferation (% of control), lower = more inhibition
COc1cccc(CCc2ccccc2OCC(CN(C)C)OC(=O)CCC(=O)O)c1 (configuration not stated) | 1.2%
CN1CCN(CCCN2c3ccccc3Sc3ccc(S(=O)(=O)N(C)C)cc32)CC1 | 1.27% [at 9.63 µM]
Nc1ccn([C@@H]2O[C@H](CO)[C@@H](O)C2(F)F)c(=O)n1 | 0.276% [at 57.5 µM]
